# Screening data (PubChem BioAssay)
# A selection: hits, their analogues and other compounds. The true share with any hit is near 21%.
# Pf growth 48h = inhibits P. falciparum growth in the first generation, 48 h; Potency, µM (titrated, usually from 28.7 µM), for the others: at the top dose activity change, negative = inhibition, most hits filed as inhibitors; 5.9% of 310,000 active; P. falciparum luciferase growth in erythrocytes, 48 h; further: potency means the concentration at half of the fitted maximal effect; on the % scale 0 is the no-effect control and ±100 the full control effect
#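 Compounds are pin-transferred into medium, infected erythrocytes (2% hematocrit, 0.1% parasitemia final) are added, and plates sit one parasite generation at 37 C in 5% CO2. Detection reagent is then added and luminescence measured.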
# Shiga toxin inh = Shiga toxin inhibition | inhibition, % at 38.7 µM | Vero cells, Shiga toxin protein synthesis inhibition reporter | 9.2% of 290,000 active | AID 2315; in the data active means inhibition mostly above about 28%, no sharp cut-off; inactive means mostly below about 43%; further: 0% is about no effect
# AMA1 RON2 block = AMA1-RON2 (P. falciparum) interaction inhibition; 0.2% of 360,000 active; Potency, µM (doses to about 58.2 µM), without a hit: at the top dose activity change, negative = inhibition, most hits filed as inhibitors; AlphaScreen AMA1-biotinylated RON2 peptide binding;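 further: potency means the concentration at half of the fitted maximal effect; 0% = vehicle wells and -100% = peptide control; nearly all actives have a fitted effect of over 45% in size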
#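 AMA1 (3D7) with his tag at 25 nM final met compounds first, then biotinylated RON2 peptide at 25 nM; detection used donor plus acceptor beads, 10 µg/mL apiece, read by AlphaScreen after 30 min at room temperature.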
# Cycloheximide cs = counter-screen for Shiga toxin inhibitors: cycloheximide protein synthesis inhibition; AID 2314; 12% of 300,000 active; max response, %; cell reporter, cycloheximide protein synthesis inhibition counterscreen; in the data active means max response mostly above about 13%, no sharp cut-off; inactive means mostly below about 14%; further: read at 38.3 µM for the half of the compounds with a filed dose; 0% is about no effect
# Pf growth 96h = inhibits malaria parasite growth, 96 h; P. falciparum luciferase reporter growth, 96 h; Potency, µM (highest dose often 28.7 µM), inactives show top-dose activity change, negative = inhibition, hits mostly inhibitors; 6.9% of 320,000 active; further: potency means the concentration at half of the fitted maximal effect; on the % scale 0 is the no-effect control and ±100 the full control effect
#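 Readout is luminescence from an integrated firefly luciferase in P. falciparum. Red cells, 2% hematocrit and 0.05% parasitemia final, were cultured with compound through two parasite generations (96 hours) at 37 C, 5% CO2.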
# HCV inhibitor = blocks hepatitis C virus; Huh7.5.1 HCVcc-Cre infection, luciferase reporter, 44 h; 3.4% of 340,000 active; Potency, µM (titrated, usually from 41.8 µM), for inactives: top-dose activity change, negative = inhibition, most hits filed as inhibitors; AID 651820; further: potency means the concentration at half of the fitted maximal effect; on the % scale 0 is the no-effect control and ±100 the full control effect
#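 Seed cells (1,000/well) for 4 h; treat with compound and infect with HCVcc-Cre, moi about 0.5. Incubate 44 h, then detect luciferase activity.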
# * hit, by the source's call; ? = inconclusive; nt = no result shown; [ ] = dose if it differs, or a comment. Unless noted, the call rests on the fitted dose curve; in most records, active means well fitted curve in the direction sought with a large enough effect; inconclusive means small, poorly fitted or top-dose-only effect, or another doubt; inactive means no such curve, though single readings can be large; an effect the other way counts as inactive or inconclusive.
SMILES,Pf growth 48h,Shiga toxin inh,AMA1 RON2 block,Cycloheximide cs,Pf growth 96h,HCV inhibitor
COc1ccc(C2Nc3ccccc3C(=O)N2Cc2ccccc2)cc1COc1ccccn1 (centres undefined),?,-12.6,-0.6%,-3.5,?,-1.7%
CC(C)n1cc(CN2CCCC(C(=O)Nc3cccc(-c4cc5ccccc5[nH]4)c3)C2)cn1 (centres undefined),?,-6.5,?,-4.4,9.2%,11.2µM*
CCOC(=O)c1ccc(NC(=O)CN2CCN(C(=O)C3CCCO3)CC2)cc1 (centres undefined),-1.6%,-3.6,-7.3%,-1.8,95.3%,11.9%
NC(c1csc(Nc2ncccn2)n1)c1ccccc1Cl (centres undefined),nt,nt,0.1%,nt,nt,nt
COc1ccc(NC(=O)CCCn2c(=O)oc3ccccc32)cc1Cl,130.7%,64.2*,-6.1%,66.1*,46.0%,-6.0%
C[C@H](NC(=O)c1[nH]cnc1C(=O)Nc1ccon1)c1ccccc1,-21.8%,nt,131.7%,nt,?,1.41µM*
Cn1ccnc1Sc1nc(Nc2cccc(Cl)c2)nc(N2CCOCC2)n1,8.28µM*,-8.2,5.5%,6.5,nt,8.3%
Cc1cc(/C=C2\SC(=S)N(C)C2=O)c(C)n1-c1ccc(O)cc1,68.3%,69.6*,-14.6%,51.6*,0.0%,11.2µM*
O=C(NC1CCCC1)c1ccccc1OCc1ccccc1,-37.7%,-16.6,-4.4%,-1.0,-24.3%,7.94µM*
Cc1ccc(NC(=S)Nc2cccc(-c3n[nH]c(=S)o3)c2)cc1,2.2%,40.2*,82.8%,32.4*,16.1%,11.7%
CCC(CC)NC(=O)c1cc2c(C)nn(Cc3ccccc3Cl)c2s1,13.1µM*,-4.2,28.6%,-4.1,nt,?
COc1ccc(O)c(/C=N/NC(=O)c2cccc(N3CCCC3=O)c2)c1,?,17.7,75.1%,2.8,33.2%,?
OCCOCCOCCO,-5.9%,nt,nt,nt,-9.8%,nt
Cc1ccc(C2=CC(c3ccc(N(C)C)cc3)n3nnnc3N2)cc1 (centres undefined),nt,23.9,13.3%,25.6*,-2.9%,?
CC(=O)Nc1ccc2c(c1)C(=O)c1ccc(Cl)cc1-2,nt,nt,-12.4%,nt,nt,?
Cc1ccc(NC(=O)CCCCCC2NC(=O)NC2C)cc1 (centres undefined),-14.6%,-2.4,0.212µM*,2.2,nt,6.5%
CCc1nc2c(OCc3ccccc3)cccn2c1N(C)C(=O)c1ccc2c(c1)OCO2,nt,nt,-20.6%,nt,nt,nt
Cc1ccc(OCc2cc(C(=O)NCC(C)(C)N3CCOCC3)no2)cc1C,?,-20.1,0.7%,-1.7,-15.0%,?
Cc1ccc(S(=O)(=O)N(C)CC(=O)Nc2nc3ccccc3s2)cc1,-8.9%,27.3,-2.4%,15.6,6.57µM*,?
Cc1c(C#N)c2ccccc2n1CC(=O)NCC1CCCO1 (centres undefined),-13.1%,-1.1,-1.1%,-4.1,?,0.0%
Cc1cccc(OCCC(=O)Nc2ccc(S(=O)(=O)N3CCCC3)cc2)c1,?,-12.9,-2.1%,0.7,-0.6%,?
COc1ccc(-c2onc3ccc(C(=O)/C=C/N(C)C)cc23)cc1,10.4µM*,-6.6,1.0%,-2.7,?,-18.0%
C[C@H]1[C@@H](Cc2cc(Cl)cc(Cl)c2)N(c2ccccc2)c2ccccc2CN1Cc1ccccc1,nt,nt,25.2%,nt,nt,nt
COc1cc(O)oc1C=Nc1ccc(C(F)(F)F)cc1,23.0%,33.9*,8.4%,42.0*,105.0%,0.3%
